From PubChem BioAssay AID1852 (Sanford-Burnham Center for Chemical Genomics, 2009)
About 1,100 (44%) of roughly 2,500 compounds were called active. So high a share suggests a set chosen from earlier hits. The list shows a part of the results. A number with no mark means an inactive call.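 The calls were made as follows: active = inhibition above 50% at 4 µM in the single-point screen; inactive = inhibition of 50% or less.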

Test: TNF-a-driven NF-kB reporter inhibitors, primary screen, selectivity assay for NOD1/NOD2 signaling inhibitor project, cell-based, HEK293T NF-kB-Luc, luminescence (AID 1852)
Settings: TNF-a induced, 14 h, at 4 µM, active compounds read high

| SMILES | inhibition |
| --- | --- |
| CCOc1ccc(NC(=O)c2ccccc2NS(=O)(=O)c2ccc(F)cc2)c([N+](=O)[O-])c1 | 11.5% |
| COc1ccc(N2CCN(C(=O)c3ccc(CNS(=O)(=O)c4ccc(C)cc4)cc3)CC2)cc1 | 35.1% |
| COc1cc(CNc2ccc3[nH]c(=O)[nH]c3c2)ccc1OCc1ccc(F)cc1Cl | 28.6% |
| COCCn1c(=S)[nH]c2cc(C(=O)N3CCCC(C)C3)ccc2c1=O (centres undefined) | 94.8% (active) |
| Nc1nc(N)c2cc(Sc3ccc4ccccc4c3)ccc2n1 | 51.9% (active) |
| COc1ccc(-c2cc(=O)oc3c(C)c(O)ccc23)cc1 | 91.8% (active) |
| O=S(=O)(Nc1nc2ccccc2nc1Nc1ccc2c(c1)OCO2)c1ccc(F)cc1 | 18% |
| Oc1cccc(/C=N/Nc2ccc(Cl)nn2)c1O | -18% |
| CC(C)c1ccc(-n2c(-c3ccccc3)c[n+]3c2CCc2ccccc2-3)cc1 | 86% (active) |
| O=C(Oc1cc2oc(=O)cc(-c3ccccc3)c2cc1Cl)C1CCCCC1 | 77.6% (active) |
| Cc1ccc2[nH]c3c(N4CCN(Cc5ccccc5)CC4)ncnc3c2c1 | 76.9% (active) |
| O=C(Nc1nc2cc3c(cc2s1)OCCO3)C1=COCCO1 | 22.7% |
| COc1cc(CNc2ccc3[nH]c(=O)[nH]c3c2)ccc1OCc1cccc(C)c1 | 44.3% |
| Cc1sc2ncnc(N3CCN(S(=O)(=O)c4ccc(F)cc4)CC3)c2c1C | 15% |
| COc1ccc(NS(=O)(=O)c2ccc(-c3coc(C)n3)cc2)cc1OC | 47.8% |
| COc1cc(/C=C2\SC(=N)N(c3ccc(F)cc3)C2=O)ccc1O | 51.1% (active) |
| CC1CCc2sc3ncnc(N4CCOCC4)c3c2C1 (centres undefined) | 29.3% |
| CC(=O)c1c(C)n(-c2ccc(Cl)cc2)c2ccc(O)cc12 | 12.3% |
| COc1ccc(-c2cc(C)no2)cc1S(=O)(=O)N1CCN(c2ccc([N+](=O)[O-])cc2)CC1 | 44.5% |
| Cn1c(/C=C/c2ccc(Br)cc2)c([N+](=O)[O-])c(=O)n(C)c1=O | -12.1% |

| SMILES | inhibition |
| --- | --- |
| Cc1scc(C(=O)N/N=C/c2ccc([N+](=O)[O-])o2)c1C | 72% (active) |
| COc1ccc(NC(=O)/C(Cl)=C(/Cl)S(=O)(=O)Cc2ccc(C)cc2)cn1 | 108% (active) |
| O=C(Nc1ccc(Br)cc1)c1ccc(F)c(S(=O)(=O)N2CCN(c3ccccn3)CC2)c1 | 36.8% |
| Cc1ccc(Nc2nc3nonc3[nH]c2=O)cc1Cl | -23% |
| O=C(OCn1ncc(Cl)c(Cl)c1=O)c1ccc(F)cc1 | 83.1% (active) |
| COc1ccc(-c2nnc(NC(=O)c3ccc(S(=O)(=O)N4CCc5ccccc5C4)cc3)o2)cc1 | 34.1% |
| Oc1c(Cl)cc(Cl)cc1/C=C/c1ccc2cccc(O)c2n1 | 37.4% |
| O=C(NC(NC(=S)Nc1ccccc1)C(Cl)(Cl)Cl)c1cccc(Cl)c1 (centres undefined) | 23.1% |
| Cc1ccc(OC(F)F)c(NC(=O)Nc2cccc(C(F)(F)F)c2)c1 | 8.9% |
| O=C(CCl)N1c2ccccc2OCC1c1ccccc1 (centres undefined) | 62.2% (active) |
| Cc1cc(C(=O)N/N=C/c2cc(Br)cc(Br)c2OC(=O)c2cccc(F)c2)n[nH]1 | 75.2% (active) |
| CCCOc1cccc(-c2cc(C(=O)N/N=C/c3ccccn3)c3ccccc3n2)c1 | 102% (active) |
| COc1cccc(C(=O)Nc2ccc(Oc3cccc(C(F)(F)F)c3)nc2)c1 | 53.3% (active) |
| CCOc1cc(Br)cc(/C=N/NC(=O)c2cccnc2)c1O | 69.2% (active) |
| N#CC(c1ccccc1)c1ccc2c(C(F)(F)F)cc(C(F)(F)F)nc2n1 (centres undefined) | 20.4% |
| O=C1/C(=C/c2ccncc2)CCC/C1=C\c1ccncc1 | 89.9% (active) |
| O=C(c1[nH]ncc1-c1ccccc1)C1CO1 (centres undefined) | 2.8% |
| CC[n+]1cc(C)ccc1/C=C/c1ccc(N(C)C)cc1 | 57.1% (active) |
| CC1CCCCC1NC(=O)/C(C#N)=C/C=C/c1ccccc1[N+](=O)[O-] (centres undefined) | 47.1% |
| O=c1cc(-c2ccccc2)nc2cc(-c3ccc(Br)cc3)[nH]n12 | 38.7% |

| SMILES | inhibition |
| --- | --- |
| CCOC(=O)c1sc(NC(=O)CSc2n[nH]c(-c3ccncc3)n2)c(C#N)c1C | 26.6% |
| CCN1CCN(Cc2ccc(NC(=O)c3ccc(C)c(NC(=O)c4ccno4)c3)cc2C(F)(F)F)CC1 | -16.6% |
| O=C(O)c1c(NC(=O)c2cccc3ccccc23)sc2c1CCC2 | 53.9% (active) |
| COc1ccc(C)cc1NC(=O)CSc1ccc(-c2sc(C)nc2C)nn1 | 21.8% |
| CCOc1cc(S(=O)(=O)NCc2ccncc2)ccc1Cl | 48.8% |
| CC1=C(CO)C(=O)OC([C@@H](C)C2CC[C@H]3C4C[C@H]5O[C@]56[C@@H](O)C=CC(=O)[C@]6(C)C4CC[C@]23C)C1 (some centres undefined) | 89.9% (active) |
| COc1cccc(NC(=O)Nc2cccc(C(=O)O)c2)c1 | 65.7% (active) |
| Cc1ccc(C(=O)NC(=C(Cl)Cl)S(=O)(=O)c2ccccc2)cc1 | 97.7% (active) |
| COc1cc([N+](=O)[O-])cc2sc(NC(=O)c3c(F)cccc3F)nc12 | 16.4% |
| COc1ccc(S(=O)(=O)/N=C2\C=C(Nc3ccc(O)cc3)C(=O)c3ccccc32)cc1 | 101% (active) |
| O=c1[nH]c(-c2ccccn2)nc2sc(-c3ccccc3)cc12 | 97.3% (active) |
| O=c1cc(-c2ccccc2)nc2c(-c3ccccc3)c(C(F)(F)F)[nH]n12 | 73.9% (active) |
| O=C(N/N=C/c1ccc([N+](=O)[O-])s1)c1ccccc1Br | 50.8% (active) |
| COc1ccc2sc3c(=O)[nH]c4ccccc4c3c2c1 | 54.1% (active) |
| Cc1ccc(-c2csc(N3CCC(NS(=O)(=O)c4ccc5c(c4)OCCO5)CC3)n2)cc1 | 48.7% |
| Cc1ccc(-n2[nH]c(C)c(/C=N/Nc3ccc([N+](=O)[O-])cc3[N+](=O)[O-])c2=O)cc1C | 83.2% (active) |
| O=C(CCl)Nc1c2c(nn1-c1ccccc1)CSC2 | -6.5% |
| COc1cccc(-n2nnnc2S(C)(=O)=O)c1 | 79.5% (active) |
| COc1ccccc1CNC(=O)C1CCN(C(=O)[C@@H]2Cc3ccccc3CN2)CC1 | 14.5% |
